Screening data (PubChem)
Hits are enriched below; roughly 5.3% of the tested compounds scored in any of these assays.
TDP1 inh – qHTS Assay for Inhibitors of Tyrosyl-DNA Phosphodiesterase (TDP1); Potency, µM (highest dose often 130 µM), inactives show at the top dose activity change, negative = inhibition, actives largely listed as inhibitors; recombinant TDP1, AlphaScreen DNA substrate cleavage; AID 485290, 2010; 350,000 compounds, 0.28% hits; further: potency means the concentration at half of the fitted maximal effect; on the % scale 0 is the no-effect control and ±100 the full control effect; nearly all actives have a fitted effect of over 40% in size
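E. coli-derived human Tdp1, 1 nM final. Cpd preinc 15 min RT; substrate 15 nM final, 5 min RT; AS bead mix 10 ug/ml final, 10 min RT. Signal loss = tyrosine-FITC cleavage. No-enzyme wells = max signal.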
HP1b chromo inh – HTS for Inhibitors of HP1-beta Chromodomain Interactions with Methylated Histone Tails. AlphaScreen HP1-beta / biotin-H3K9me3 peptide binding. Potency, µM (highest dose often 114 µM), for the others: at the highest dose activity change, negative = inhibition, actives largely listed as inhibitors. 390,000 compounds, 0.56% hits. AID 540317, 2011; further: potency means the concentration at half of the fitted maximal effect; nearly all actives have a fitted effect of over 70% in size
Target sequence (P83916 whole entry, looked up): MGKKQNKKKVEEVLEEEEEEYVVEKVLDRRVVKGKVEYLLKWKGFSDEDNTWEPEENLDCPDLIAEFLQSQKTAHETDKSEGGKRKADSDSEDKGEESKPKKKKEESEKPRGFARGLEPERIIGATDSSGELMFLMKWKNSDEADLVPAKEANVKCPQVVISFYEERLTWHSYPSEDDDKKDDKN
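AlphaScreen: HP1-beta (50 nM) preformed 30 min with biotin-H3(1-18)K9me3 peptide (50 nM) in PBS pH 7.4, 0.01% Tween-20. Compound added for 30 min at RT, then streptavidin donor/nickel chelate acceptor beads (10 ug/mL) for 30 min.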
Six1-Eya2 inh – qHTS Assay for Inhibitors of the Six1/Eya2 Interaction. Homeobox protein SIX1 (Homo sapiens) + Protein phosphatase EYA2 (Homo sapiens), …. AlphaScreen GST-Six1/His-Eya2 binding, biochemical; hits give low values. activity change, % (concentration not given with the values). 360,000 compounds, 0.56% hits. AID 651725, 2012; in the data active means activity change below about -65%; inconclusive means mostly about -30% to -63%; further: on the % scale 0 is the no-effect control and ±100 the full control effect
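Homogeneous AlphaScreen proximity assay pairing GST-Six1 with His-tagged Eya2 (added as 5X mix: 250 nM and 500 nM) in 50 mM Tris pH 8.0, 300 mM NaCl, 1 mM TCEP. Glutathione donor and nickel acceptor beads; 1 h, 37 °C, dark.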
BAZ2B block – qHTS Assay for Inhibitors of BAZ2B | Bromodomain adjacent to zinc finger domain protein 2B (Homo sapiens), Q9UIF8 | AlphaScreen BAZ2B-H3K14Ac peptide displacement | Potency, µM (titrated, usually from 114 µM), for the others: at the highest dose activity change, negative = inhibition, usual class: inhibitors | 360,000 compounds, 4.4% hits; further: potency means the concentration at half of the fitted maximal effect; on the % scale 0 is the no-effect control and ±100 the full control effect; nearly all actives have a fitted effect of over 60% in size
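BAZ2B (50 nM) with biotin-H3(5-23)K14Ac peptide (50 nM) in PBS pH 7.4, 0.01% Tween-20, preformed 30 min, then compound 30 min at room temperature; top concentration 110uM. AlphaScreen streptavidin donor/nickel chelate acceptor beads (10 ug/mL final), 20 min dark, signal read.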
JMJD2A Tudor – qHTS Assay for Inhibitors of JMJD2A-Tudor Domain; Potency, µM (series often up to 114 µM), for inactives: at the highest dose activity change, negative = inhibition, actives largely listed as inhibitors; AlphaScreen JMJD2A-Tudor / H3K4me3 peptide binding; 390,000 compounds, 4.4% hits; AID 504339, 2011; further: potency means the concentration at half of the fitted maximal effect; on the % scale 0 is the no-effect control and ±100 the full control effect; nearly all actives have a fitted effect of over 50% in size
CtBP-E1A blk – qHTS Assay for Inhibitors of the CtBP/E1A Interaction | AID 651724, 2012 | 340,000 compounds, 0.49% hits | activity change, % (concentration not given with the values) | AlphaScreen GST-E1A/His-CtBP binding, 1536-well; hits give low values | CtBP / adenovirus E1A interaction (AlphaScreen); in the data active means activity change below about -65%; inconclusive means mostly about -30% to -63%; further: on the % scale 0 is the no-effect control and ±100 the full control effect
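Steps: dispense buffer (Tris pH 8.0, NaCl 300 mM, TCEP 1 mM, BSA, Tween 20); add 5X protein mix (GST-E1A, His-CtBP, 125 nM each); pin 23 nL compound; 2 h at 37 °C, dark; add 5X beads (50 ug/mL); 1 h; read.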
The depositor's hits bear a star; ? = inconclusive; nt = no result shown; [ ] = dose if it differs, or a comment. Unless noted, the call rests on the fitted dose curve; in most records, active means well fitted inhibition curve with a large enough effect; inconclusive means small, poorly fitted or top-dose-only effect; inactive means no such curve, though single readings can be large or run the other way.

SMILES	TDP1 inh	HP1b chromo inh	Six1-Eya2 inh	BAZ2B block	JMJD2A Tudor	CtBP-E1A blk
O=C(CCCCCn1c(=O)[nH]c2ccccc2c1=O)N1CCN(c2ccc(Cl)cc2)CC1	9%	-18%	nt	?	?	nt
O=C1NCCN1Cc1cccc(Cl)c1	6%	24%	4	-4%	5%	3
CN(C)CCCN1c2ccccc2Sc2ccc3ccccc3c21	nt	7%	2	nt	-33%	-5
COc1cccc(Nc2nc(-c3sc(NC(=O)c4ccccc4)nc3C)cs2)c1	8%	?	-4	?	79µM*	0
Cc1cc(NS(=O)(=O)c2ccc(Nc3nc(-c4ccc(C)c(C)c4)cs3)cc2)no1	0%	-37%	-11	?	56µM*	-5
CC(=O)NNC(=S)NC(=O)c1ccc(C)cc1	nt	40%	6	?	9%	-1
Cc1c(/C(O)=C2/C(=O)C(=O)N(CCN3CCOCC3)C2c2ccccn2)cnn1-c1ccccc1 (stereo unspecified)	4%	37%	-13	25µM*	50µM*	-4
COc1ccc2nc(/N=C/c3c(C)[nH]n(-c4ccc(C)cc4)c3=O)sc2c1	6%	1%	-76*	-31%	?	?
CCOc1cc(CN2CCN(c3cccc(C(F)(F)F)c3)CC2)ccc1OC	-1%	?	-14	8.9µM*	8.9µM*	9
COCCn1c(=S)[nH]c2cc(OC)c(OC)cc2c1=O	2%	19%	-9	-7%	89µM*	-3
CCOc1ccc(NC(=O)C(c2ccccn2)N(C(=O)CCl)c2ccc(OCC)cc2)cc1 (stereo unspecified)	7%	-28%	-15	?	?	-14
COc1ccccc1-n1cc(-c2ccccc2)c2c(=S)nc[nH]c21	10%	23%	-2	-34%	-8%	nt
COc1ccc(N2Cc3cccc(C(=O)Nc4ccc(C)c(C)c4)c3C2=O)cc1	2%	15%	nt	?	-24%	nt
Cc1cc(C(=O)COC(=O)c2ccc(O)cc2)c(C)n1Cc1ccco1	8%	?	-21	50µM*	?	6
OC1(c2ccc(Cl)cc2)CN(c2ccccc2)C2=[N+]1CCS2 (stereo unspecified)	5%	16%	-2	nt	-11%	-23
O=C(CSc1ccccn1)N1CCN(c2cccc(Cl)c2)CC1	0%	-1%	-3	-20%	79µM*	5
CCOc1ccccc1CNC(=O)CC(C)n1ccc(C)n1 (stereo unspecified)	5%	32%	nt	-3%	-20%	nt
COc1ccc(N2CCN(CCC3Oc4cc([N+](=O)[O-])ccc4NC3=O)CC2)cc1 (stereo unspecified)	8%	?	-18	28µM*	?	?
CNCCCC1Sc2ccccc2Oc2ccccc21 (stereo unspecified)	-14%	-34%	6	?	8.9µM*	0
COc1ccc(Nc2c([N+](=O)[O-])ccc3c2=NC2(CCCCC2)N=3)cc1	12%	8.9µM*	-78*	7.1µM*	16µM*	-76*
COc1cc(/C=C(\C#N)C(=O)Nc2cccc(C(=O)O)c2)ccc1OCc1ccc(C)cc1	3%	2%	-12	-27%	?	-2
O=S(=O)(Nc1ccc(F)c(C(F)(F)F)c1)c1ccc(N2CCCCS2(=O)=O)cc1	4%	66%	nt	12%	-8%	nt
CCCC(=O)NC(=S)NNC(=O)c1ccc([N+](=O)[O-])cc1	-2%	-6%	-3	9%	71µM*	-14
CC(NC(=O)C(=O)NCCC1=CCCCC1)c1ccccc1 (stereo unspecified)	3%	11%	11	7%	-18%	-4
CN1CCN(C(=S)c2cn(CCOc3ccccc3F)c3ccccc23)CC1	10%	?	?	?	50µM*	-2
COc1cc(NS(=O)(=O)c2ccc(Nc3nc(-c4ccccc4)cs3)cc2)nc(OC)n1	11%	-22%	?	50µM*	?	2
